PAFAH1B2 inh: PAFAH1B2 (human) inhibition; P68402; recombinant PAFAH1B2, FP-rhodamine activity probe, fluorescence polarization; inhibition, % at 3.39 µM; 340,000 tested, 1.2% active; AID 492953;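 active means inhibition above the mean of all tested compounds plus 3 SD, cut at about 24% in these data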;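 further: 0% = enzyme with DMSO and 100% = wells lacking PAFAH1B2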
PP5 inh: PP5 (human) phosphatase inhibition. P53041. purified PP5c, OMFP substrate fluorescence. inhibition, % at 6.7 µM. 320,000 tested, 0.18% active. AID 1987;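 active means inhibition above the campaign's mean inhibition across all tested compounds plus 3 SD, cut at about 9.5% in these data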;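 further: 0% = DMSO only and 100% = 100 µM cantharidin control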
PAFAH2 inh: PAFAH2 (human) inhibition. Q99487. recombinant PAFAH2, FP-rhodamine activity probe, fluorescence polarization. inhibition, % at 3.39 µM. 340,000 tested, 0.99% active;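 active means inhibition above the mean over all tested compounds plus 3 SD, cut at about 30% in these data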;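 further: inhibitors block probe labeling of enzyme so polarization drops; 0% = enzyme with DMSO and 100% = wells lacking PAFAH2 protein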
PAFAH1B3 inh: blocks human PAF acetylhydrolase 1B catalytic subunit 3. Q15102. recombinant PAFAH1B3, FP-rhodamine probe, fluorescence polarization. inhibition, % at 3.39 µM. 340,000 tested, 0.28% active;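 active means inhibition above the screen-wide average of all tested compounds plus 3 SD, cut at about 25% in these data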;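 further: 0% = enzyme with DMSO only and 100% = wells lacking PAFAH1B3 protein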
Target sequence (Q15102 whole entry, looked up): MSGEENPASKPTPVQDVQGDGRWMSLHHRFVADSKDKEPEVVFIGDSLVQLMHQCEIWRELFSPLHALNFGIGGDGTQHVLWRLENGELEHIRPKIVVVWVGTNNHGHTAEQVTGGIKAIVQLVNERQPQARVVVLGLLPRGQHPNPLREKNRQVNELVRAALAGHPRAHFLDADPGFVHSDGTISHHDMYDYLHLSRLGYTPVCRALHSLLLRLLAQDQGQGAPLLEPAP
PP1 inh: PP1-alpha (human) inhibition in PP5 counter-screen; AID 2235; inhibition, % at 6.7 µM; 320,000 tested, 0.9% active; purified PP1alpha, OMFP fluorescence; P62136;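 active means inhibition above the mean inhibition of all tested compounds plus 3 SD, computed separately for each screening campaign, cut at about 15% in these data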
Target sequence (P62136 whole entry, looked up): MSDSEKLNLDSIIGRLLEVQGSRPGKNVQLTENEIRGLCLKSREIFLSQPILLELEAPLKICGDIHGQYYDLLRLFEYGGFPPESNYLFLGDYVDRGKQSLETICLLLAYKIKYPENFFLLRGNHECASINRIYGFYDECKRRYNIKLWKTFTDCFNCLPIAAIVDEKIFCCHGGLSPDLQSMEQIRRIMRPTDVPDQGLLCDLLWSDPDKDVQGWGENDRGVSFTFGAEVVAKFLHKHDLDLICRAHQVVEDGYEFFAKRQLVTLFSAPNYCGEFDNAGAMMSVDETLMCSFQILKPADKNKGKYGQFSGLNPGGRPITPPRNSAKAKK
pPAFAH inh: inhibitors of human plasma PAF acetylhydrolase (pPAFAH); recombinant pPAFAH, FP-rhodamine probe fluorescence polarization; inhibition, % at 3.39 µM; 330,000 tested, 1.5% active; AID 463082;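 active means inhibition above the mean inhibition across the screen plus 3 SD, cut at about 25% in these data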;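 further: inhibitors block binding of the rhodamine activity-based probe so polarization drops; 0% = enzyme with DMSO and 100% = wells lacking pPAFAH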
pPAFAH confirm: pPAFAH (human) inhibition, confirmed; shares compounds with pPAFAH inh; recombinant pPAFAH, FP-Rh probe fluorescence polarization; inhibition, % at 3.39 µM; 2,300 tested, 72% active;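 active means mean inhibition of the triplicate above the hit cutoff set for the earlier primary screen, cut at about 25% in these data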;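 further: 0% = enzyme with DMSO and 100% = wells lacking pPAFAH enzyme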
* hit, by the source's call; / = no result given. Most compounds without a hit are left out; they make up all but 3.4% or so of the library.

SMILES	PAFAH1B2 inh	PP5 inh	PAFAH2 inh	PAFAH1B3 inh	PP1 inh	pPAFAH inh	pPAFAH confirm
CCc1ccc(NC(=O)Nc2ccc3c(c2)N(C)C(=O)CS3)cc1	0	1	-2	5	-2	37*	24
Cc1ccc(NS(=O)(=O)c2ccc(-c3ccc(=O)[nH]n3)o2)cc1	5	1	-3	-3	6	36*	22
CCOc1ccc2c(c1)C(=O)c1cc(OCC(=O)O)ccc1-2	3	4	1	8	0	37*	7
Cc1cccc(NC(=O)CNC(=O)Cc2ccc(S(=O)(=O)N3CCOCC3)s2)c1C	3	3	-6	5	-2	7	/
O=C(Cn1cnc([N+](=O)[O-])n1)c1ccc(O)c(O)c1	2	0	2	12	-2	56*	20
CN(C)CC/C=C1/c2ccccc2COc2ccc(CC(=O)O)cc21	-2	-1	0	-1	3	60*	4
O=C(CC1Nc2cccc3cccc(c23)NC1=O)Nc1ccccc1 (stereo unspecified)	4	1	58*	18	1	52*	12
Cc1n[nH]c(C)c1CCNC(=O)C1CCC(=O)N(CCc2cccc(F)c2)C1 (stereo unspecified)	-2	1	-7	6	-5	-7	/
CC[C@]12C(=O)N(C)C[C@H]([C@@H]3C(=O)N(Cc4ccccc4)C(=O)[C@@H]31)N2C(=O)c1ccc(F)cc1	-1	/	-1	11	/	/	/
CCc1ccc(/C=C/C(=O)c2cc(Br)ccc(=O)c2O)cc1	19	5	34*	1	12	70*	43*
CCn1c(C)c(C(=O)O)c2cc(OC)c3ccccc3c21	2	0	-4	0	-5	-1	/
CNS(=O)(=O)c1cn(CC(=O)N(C)Cc2ccccc2)cc1S(=O)(=O)NC	4	1	3	-4	-1	2	/
Cc1cc(C)cc(C(=O)OCC(=O)NC(=O)NC2CCCC2)c1	1	2	11	8	1	3	/
Nc1cccc2c(=O)c3ccccc3[nH]c12	2	2	-1	13	16*	41*	10
CCOC(=O)c1sc(N(Cc2ccccc2)C(=O)COC(=O)c2ccc(O)cc2)nc1C	-12	3	-24	-15	1	-18	/
CCN=c1scc(C)n1/N=C/c1cc(Br)c(O)c(Br)c1	14	-2	19	20	2	41*	25*
O=C1NN(c2ccc(Br)cc2)C(=O)/C1=C\c1ccc(O)cc1O	15	1	24	6	0	37*	25*
Cc1cc(N2O[C@]34C=C[C@]25C[C@@H](O)CC[C@]5(C)C3CC[C@]2(C)[C@@H]([C@H](C)/C=C/[C@H](C)C(C)C)CC[C@H]24)no1 (stereo partly specified)	1	/	-3	5	/	-6	/
O=C(O)C1CCCN(S(=O)(=O)c2ccc(Br)s2)C1 (stereo unspecified)	12	-1	5	8	-1	4	/
Cc1[nH]c2ccc(C(=O)OCC(=O)NC3(C#N)CCCCC3)cc2c1C	2	4	86*	7	-2	45*	43*
COC(=O)c1cccc(C(=O)N2CCCC(Nc3ccc(C)c(C)c3)C2)c1 (stereo unspecified)	6	-2	5	3	-3	6	/
CN(C(=O)CSc1nc(O)cc(=O)n1C1CCCC1)c1ccccc1	4	-1	-9	8	8	48*	8
O=c1c(O)c(-c2cc(O)c(O)c(O)c2)oc2cc(O)cc(O)c12	32*	0	9	41*	-1	66*	81*
Cc1cc(O)ccc1N=Cc1c(C(F)(F)F)[nH][nH]c1=O	16	3	27	21	2	74*	10
CCCc1ccc2oc(C(=O)N3CCC(O)CC3)c(C)c2c1	-2	3	-3	3	-2	39*	23
SMILES	PAFAH1B2 inh	PP5 inh	PAFAH2 inh	PAFAH1B3 inh	PP1 inh	pPAFAH inh	pPAFAH confirm
Cn1c(=O)c2c(nc(N/N=C/c3ccncc3)n2Cc2ccccc2)n(C)c1=O	6	-1	4	-5	-1	6	/
CC(=O)N1CCN(c2nc(-c3ccco3)c3c(c2C#N)CC(C)(C)SC3)CC1	4	2	14	2	2	16	/
Cc1ccc(S(=O)(=O)CCC(=O)OCC(=O)N(C)c2ccccc2)cc1	14	/	3	10	/	/	/
CCCCC1CN2CCc3c([nH]c4ccccc34)C2(C)C1 (stereo unspecified)	1	0	-4	8	1	-1	/
C=CCn1c(C)c(C(C)=O)c(N2CCN(C(c3ccccc3)c3ccccc3)CC2)nc1=S	9	1	5	6	5	7	/
CC1=C(/C=C/C(C)=C/C=C/C(C)=C/C(=O)Nc2ccc(O)cc2)C(C)(C)CCC1	8	3	-1	2	0	54*	53*
O=C(CC1CCCC1)Nc1ccc(Br)cc1	2	1	1	1	0	0	/
Nc1ccc(C(=O)N/N=C\c2cc(N=Nc3cccc4ccccc34)ccc2O)cc1	17	4	6	12	7	77*	53*
Cc1ccc(N=Cc2cccc(O)c2O)c(C)c1	10	1	9	17	3	37*	10
Cc1ccc(S(=O)(=O)N2CCN(S(=O)(=O)N3CCC(C)CC3)CC2)c(C)c1	2	1	-10	11	2	1	/
Nc1nc(SCc2ccccc2)n[nH]1	2	1	0	-4	-1	47*	1
CCOC(=O)N1CCN(C(=O)c2ccc3c(=O)n4c(nc3c2)CCCCC4)CC1	/	2	/	/	-2	56*	1
CC(CN1CCOCC1)OC(=O)Cc1ccc(Cl)cc1 (stereo unspecified)	9	1	-10	5	-3	54*	5
CC(=O)c1cccc(CN2CCC(n3nccc3NC(=O)c3ccc4c(c3)OCO4)CC2)c1	-1	2	0	6	-2	4	/
CCc1noc(C)c1C(=O)Nc1nnc(CC(C)C)s1	1	1	-5	0	0	-3	/
Cc1ccc(-n2nc3c(=O)n(CCCC(=O)N4CCC(C(N)=O)CC4)nc(C)c3c2C)cc1	1	1	1	5	4	-1	/
COc1cccc2c1NC(C(=O)O)C1CC=CC21 (stereo unspecified)	30*	4	48*	24	37*	57*	11
COc1ccc(CCn2c(O)cc3nn(-c4nc5ccccc5s4)c(=O)c-3c2C)cc1	7	0	21	15	17*	56*	44*
NS(=O)(=O)c1ccc(N=Nc2c(O)c(C(=O)O)cc3ccccc23)cc1	3	5	16	13	12	41*	26*
CC(=O)c1sc(-c2ccc(F)cc2)cc1NS(=O)(=O)c1ccc(C)cc1	-1	-2	2	1	-2	2	/
